Data on eleven compounds can be found in PubChem BioAssay.

Experiment [1] deals with Neuropilin-2 / VEGF-C interaction (human). Description: inhibitors of NRP2–VEGF-C binding, biochemical, microplate binding format, z-score (AID 743281; call rule not given here). The settings on record: microplate NRP2/VEGF-C binding assay; stronger effect = lower value.
Experiment [2] can be described thus: modulation of C. elegans fzo-1 (AID 1259413; call rule not given here;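 note: fzo-1 mutant C. elegans worms in liquid wells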). As to conditions: C. elegans fzo-1 modulator screen, mean read-out; stronger effect = higher value.
The test system of experiment [3] is Aerobactin synthetase IucA (Klebsiella pneumoniae). Description: IucA aerobactin synthetase inhibitors, biochemical, Tocris library, absorbance (AID 1345561; call rule not given here;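 note: 100% = enzyme without compound and 0% = no enzyme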). As to conditions: purified IucA enzyme assay, absorbance (OD) read-out; stronger effect = lower value;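 tested at 8 µM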.
Experiment [4] in a line: viability rescue of complex I mutant cybrids, primary screen, cell-based, galactose medium, ATP luminescence (AID 1645843;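 active = z-score of at least 1.8 in each of two replicates, scored against plate mean and spread of sample wells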;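 note: positive z means more ATP and so rescue of galactose-driven cybrid death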). The settings on record: complex I mutant cybrid cells, 72 h, stronger effect = higher value.
Another experiment concerns F380Y/beta1. Description: modulators of BK channel variants, profiling panel, selectivity assay, cell-based, U2OS BacMam, thallium flux, beta subunits (AID 1259406).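 Note: initial slope of Thallos dye fluorescence rise after thallium is added; log ratio against the mean of 0.3% DMSO vehicle wells on the same plate.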 As to conditions: at 30 µM.
In another experiment the test system is F380Y/beta4. The experiment is described as above. The settings on record: at 30 µM.
For experiment [5], the target named is Calcium-activated potassium channel subunit alpha-1 (Homo sapiens) + Leucine-rich repeat-containing protein 26 (Homo sapiens) (UniProt Q12791+Q2I0M4). Described as above. The settings on record: F380Y/Slo1WT/gamma1, at 30 µM.
A further experiment deals with R275C/beta4. Described as above. As to conditions: at 30 µM.
Experiment [6] relates to Hepatitis C virus NS3 helicase. Description: HCV NS3 helicase inhibitors, primary screen, biochemical, fluorescence polarization, LOPAC1280 library (AID 687035; in the data active = inhibition above about 37%). The settings on record: Purified HCV NS3 helicase, Cy5-dT15 ssDNA binding fluorescence polarization; stronger effect = higher value; concentration not given here. For orientation: In fluorescence polarisation assays a small probe gives low polarisation when free and higher when bound to something large.

Experiment [7] is described as follows: Cy5 fluorescence quenching or enhancement artefacts, artefact control for HCV NS3 helicase inhibitor project, biochemical, LOPAC1280 (AID 687037; call rule not given here). As to conditions: Cy5-DNA-NS3h complex fluorescence interference counterscreen.
Experiment [8] in a line: differential killing of epithelial or mesenchymal cells, primary screen, imaging, PC-3E GFP, TEM4-18 mCherry, co-culture (AID 1345086;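 active = compounds killing one labelled cell type while sparing the other, by normalised counts and ratio limits, not self-fluorescent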;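 for all read-outs here: cells exposed to compound for 72 h before imaging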;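 for red/green cell ratio (normalised): normalised mesenchymal count divided by normalised epithelial count so high means epithelial killing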). The settings on record: imaging cell counts, at 1 µM; for red/green cell ratio (normalised): actives lie on both sides.
Experiment [9] in a line: growth inhibition of DIPG glioma cells, dose response, cell-based, JHH-DIPG-1, MIPE4.0, CellTiter-Glo, qHTS (AID 1347062; cut-off not given, nearly all actives have AC50 up to about 27 µM;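 note: cells exposed to compound for two days before readout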). As to conditions: JHH-DIPG-1 viability, CellTiter-Glo ATP luminescence. On the technique in general: ATP-based viability assays read luminescence as a measure of living cells.
Experiment [10] in a line: growth inhibition of DIPG glioma cells, dose response, cell-based, SU-DIPG-IV, MIPE4.0, CellTiter-Glo, qHTS (AID 1347063; cut-off not given, nearly all actives have AC50 up to about 30 µM;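 note: compound exposure lasted 48 hours before the viability readout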). The settings on record: SU-DIPG-IV viability, CellTiter-Glo ATP luminescence.
A short description of experiment [11]: modifiers of HSF1 nuclear foci, imaging, Selleck Cancer Library (AID 1347162; in the data active = plate-normalised HSF1 focus index below about 0.46). As to conditions: human cells, at 10 µM; SSMD: measured here: HSF1 foci SSMD mean; cell count: measured here: cell number; plate-normalised HSF1 focus index: stronger effect = lower value.
Experiment [12] can be described thus: phospholipid biosynthesis inhibitors in animal cells, primary screen, cell-based, LOPAC library, screen 4 (AID 1347384; call rule not given here). The settings on record: phospholipid biosynthesis inhibition screen, at 10 µM.
A short description of experiment [13]: survival rescue of mitochondrial mutant cells in low glucose, primary screen, MELAS cybrids, Rieske KO mouse fibroblasts, CellTiter-Glo (AID 1508586;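 active = mean z-score across replicates of 1.96 or higher in either the MELAS or the Rieske mutant cell line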;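 note: z relative to plate mean and SD of compound and empty wells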).
For experiment [14], the target named is NAD(+) hydrolase SARM1 (Homo sapiens) (UniProt Q6SZW1). Description: SARM1 TIR NADase inhibitors, cell lysate, NAD-Glo luminescence (AID 1508614;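 active = compound whose remaining NAD level is above about 45 nM, limit read from the data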;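 note: higher remaining NAD means stronger inhibition of SARM1 NADase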). As to conditions: SAM-TIR HEK293T lysate NADase, at 1 µM, stronger effect = higher value.
The nature of experiment [15]: growth inhibition of DIPG glioma cells, dose response, cell-based, SU-DIPG-XIII, MIPE4.0, CellTiter-Glo, qHTS (AID 1347061; cut-off not given, nearly all actives have AC50 up to about 37 µM;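 note: cells exposed to compound for 48 hours before readout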). As to conditions: SU-DIPG-XIII viability, CellTiter-Glo ATP luminescence.
The mark [16] stands for this setting: measured here: epithelial PC-3E GFP cell survival.
[17] abbreviates: measured here: mesenchymal TEM4-18 mCherry cell survival.

Several values for one entry are separate records, joined by “and”; a condition that tells them apart may be missing. Identical values can stand only once. Records with an inconclusive call do not appear. Where a structure was tested more than once in an assay, its records may differ in their call. Activity calls are given as the source filed them.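 Rule for the calls, unless noted: active = thallium flux through the channel raised or lowered by more than 3 SD from vehicle-only wells, actives on both sides; inactive = the rest.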

Chain of Calcium-activated potassium channel subunit alpha-1 (Homo sapiens) + Leucine-rich repeat-containing protein 26 (Homo sapiens) (Q2I0M4 whole entry, looked up, one chain of several): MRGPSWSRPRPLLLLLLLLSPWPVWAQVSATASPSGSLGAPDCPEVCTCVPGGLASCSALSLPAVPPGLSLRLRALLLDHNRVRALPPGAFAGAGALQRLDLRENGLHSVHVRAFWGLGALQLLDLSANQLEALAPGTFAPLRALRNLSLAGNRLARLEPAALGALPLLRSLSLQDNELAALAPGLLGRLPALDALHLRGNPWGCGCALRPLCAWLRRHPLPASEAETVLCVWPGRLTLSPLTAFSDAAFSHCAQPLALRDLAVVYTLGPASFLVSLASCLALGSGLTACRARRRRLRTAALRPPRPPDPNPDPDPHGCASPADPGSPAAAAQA
Chain of NAD(+) hydrolase SARM1 (Homo sapiens) (Q6SZW1 whole entry, looked up): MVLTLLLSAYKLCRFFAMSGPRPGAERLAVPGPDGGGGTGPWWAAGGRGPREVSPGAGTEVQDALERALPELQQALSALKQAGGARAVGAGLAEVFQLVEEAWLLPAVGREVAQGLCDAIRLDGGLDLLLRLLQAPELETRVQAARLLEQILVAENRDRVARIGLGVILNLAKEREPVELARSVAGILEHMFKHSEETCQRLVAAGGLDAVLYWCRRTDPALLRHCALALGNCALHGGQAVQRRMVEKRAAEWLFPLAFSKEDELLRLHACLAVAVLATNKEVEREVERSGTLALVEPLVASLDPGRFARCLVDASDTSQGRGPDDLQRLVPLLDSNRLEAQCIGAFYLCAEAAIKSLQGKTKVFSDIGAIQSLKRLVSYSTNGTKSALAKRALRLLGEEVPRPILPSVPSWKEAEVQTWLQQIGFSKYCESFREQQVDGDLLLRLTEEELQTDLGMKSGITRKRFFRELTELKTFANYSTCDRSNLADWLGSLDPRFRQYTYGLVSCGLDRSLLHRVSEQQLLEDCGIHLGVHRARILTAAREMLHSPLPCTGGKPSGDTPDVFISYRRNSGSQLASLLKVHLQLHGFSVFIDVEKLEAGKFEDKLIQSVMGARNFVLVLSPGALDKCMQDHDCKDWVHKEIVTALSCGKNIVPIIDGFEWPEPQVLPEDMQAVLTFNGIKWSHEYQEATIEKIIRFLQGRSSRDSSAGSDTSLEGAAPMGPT

One may read the remaining activity as the signal under treatment as a percentage of the control signal. With `CS(=O)(=O)Nc1ccc(Cc2noc(-c3ccc4[nH]cc(CCN)c4c3)n2)cc1`, the z-score in [1] is 1.81 (inactive); in experiment [4] it was 0.895 (inactive) and 2.6 (active). In addition, the mean signal in [2] was 254 (inactive). In addition, the remaining activity in experiment [3] was 103% (inactive). Besides, the log fold change Tl+ flux in the experiment with F380Y/beta1 is 0.0172 (inactive); with F380Y/beta4, -0.0117 (inactive); in experiment [5], -0.0241 (inactive); in the experiment with R275C/beta4, 0.0477 (inactive).

Regarding `O=c1c2ccccc2[nH]c(=S)n1-c1ccccc1`, the log fold change Tl+ flux in the experiment on F380Y/beta1 was 0.0064 (inactive); in the experiment with F380Y/beta4 it was 0.0104 (inactive); in experiment [5], 0.0486 (inactive); in the experiment with R275C/beta4, 0.00834 (inactive).

Broadly, the inhibition is the share of the control response that was lost under treatment. One may read the AC50 as the midpoint of the concentration-response curve, whichever way the signal moves. For the compound `CC(O)(CS(=O)(=O)c1ccc(F)cc1)C(=O)Nc1ccc(C#N)c(C(F)(F)F)c1` (stereo not drawn), the inhibition in [6] is 0% (inactive). In addition, the fluorescence ratio (interference) in experiment [7] was 1 (inactive). Moreover, the z-score is 0.117 (inactive) in [1]; -0.358 (inactive) and -0.11 (inactive) and 0.746 (inactive) in experiment [13] (MELAS cybrid survival, CellTiter-Glo 48 h, stronger effect = higher value); 0.621 and -0.29 and 0.356 in [13] (Rieske KO mouse fibroblast survival, CellTiter-Glo 72 h); -0.24 (inactive) and -0.44 (inactive) and 0.235 (inactive) in experiment [4]. Besides, in experiment [2], the mean signal was 225 (inactive). Further, the red/green cell ratio (normalised) in [8] is 1.31 (inactive). Moreover, the normalised cell number was 0.64 in experiment [8] (setting [16]) and 0.84 in [8] (setting [17]). Moreover, the AC50 in experiment [9] is 9.35 µM (active); in experiment [10], 13.2 µM (active). Further, in experiment [11], the SSMD is 2.85. In experiment [11], this compound returned a cell count of 7580. Further, the plate-normalised HSF1 focus index in [11] is 1.1 (inactive). Moreover, the compound was classed as inactive in [12]. Besides, in [14], the remaining NAD was 10 nM (inactive). Also, the log fold change Tl+ flux in the experiment on F380Y/beta1 is 0.0749 (inactive); in the experiment with F380Y/beta4, -0.0644 (inactive); in experiment [5], 0.0529 (inactive); in the experiment with R275C/beta4, 0.0752 (inactive).

In the case of `O=c1[nH]c(=S)[nH]c(O)c1C=C1C=CC=N1`, the log fold change Tl+ flux is 0.0561 (inactive) with F380Y/beta1, 0.0563 (inactive) in the experiment with F380Y/beta4, 0.0242 (inactive) in experiment [5] and 0.0391 (inactive) in the experiment with R275C/beta4.

Take `Cc1ccc(S(=O)(=O)N2CN3CCN(C3)C2)cc1`: the log fold change Tl+ flux in the experiment on F380Y/beta1 is -0.0265 (inactive); with F380Y/beta4, 0.048 (inactive); in experiment [5], 0.0134 (inactive); with R275C/beta4, -0.0275 (inactive).

On to `CCOC(=O)c1cncn1[C@H](C)c1ccccc1`, for which the figures for the z-score in experiment [1] and in experiment [4] were 0.0538 (inactive) and -0.35 (inactive), respectively. Further, the mean signal in experiment [2] is 274 (inactive). In addition, in experiment [8], the red/green cell ratio (normalised) is 0.98 (inactive). Also, the normalised cell number in [8] (setting [16]) was 0.95; in [8] (setting [17]), 0.93. Also, the remaining activity in experiment [3] is 122% (inactive). Besides, the compound was classed as inactive in [15] and in [10]. In addition, the remaining NAD in experiment [14] is 10 nM (inactive). Besides, the log fold change Tl+ flux is -0.0564 (inactive) with F380Y/beta1, -0.0155 (inactive) in the experiment with F380Y/beta4, 0.0279 (inactive) in experiment [5] and 0.0313 (inactive) with R275C/beta4.

With `CSC(=NCc1ccccc1Cl)NC(N)=N[N+](=O)[O-]`, the log fold change Tl+ flux is 0.0433 (inactive) with F380Y/beta1, 0.0594 (inactive) with F380Y/beta4, 0.0227 (inactive) in experiment [5] and -0.0373 (inactive) in the experiment on R275C/beta4.

As to `N#CC(C#N)=Cc1cccnc1`, the log fold change Tl+ flux in the experiment with F380Y/beta1 is 0.00181 (inactive); in the experiment on F380Y/beta4, -0.0312 (inactive); in experiment [5], 6.5e-05 (inactive); in the experiment on R275C/beta4, 0.025 (inactive).

Regarding `Cc1csc2sc(C=C(C#N)C#N)c(C)c12`, the log fold change Tl+ flux is -0.023 (inactive) in the experiment on F380Y/beta1, 0.00092 (inactive) in the experiment with F380Y/beta4, 0.0126 (inactive) in experiment [5] and 0.00359 (inactive) in the experiment with R275C/beta4.

Take `NCCc1ccccn1`: the z-score was 1.2 (inactive) in experiment [1]; 0.8 (inactive) and -0.145 (inactive) in experiment [4]. Also, the mean signal in [2] was 245 (inactive). Besides, in [3], the remaining activity was 108% (inactive). Also, the log fold change Tl+ flux with F380Y/beta1 is 0.0119 (inactive); in the experiment on F380Y/beta4 it was -0.0155 (inactive); in experiment [5], 0.0303 (inactive); in the experiment with R275C/beta4, -0.0421 (inactive).

On to `c1cncc(C2CCCN2)c1` (stereo not drawn), for which the z-score in experiment [1] is -0.685 (inactive); in experiment [4] it was 0.385 (inactive). In [2], the mean signal is 296 (inactive).
